Where “and” joins values, the source holds several entries; their conditions need not be identical. Identical values can stand only once.
Biological target: Casein kinase II subunit alpha (Homo sapiens) (UniProt P68400)
Details: at 1 µM
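Note: reported value is the mean CK2 inhibition.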

Casein kinase II subunit alpha (Homo sapiens), sequence (P68400 whole entry, looked up): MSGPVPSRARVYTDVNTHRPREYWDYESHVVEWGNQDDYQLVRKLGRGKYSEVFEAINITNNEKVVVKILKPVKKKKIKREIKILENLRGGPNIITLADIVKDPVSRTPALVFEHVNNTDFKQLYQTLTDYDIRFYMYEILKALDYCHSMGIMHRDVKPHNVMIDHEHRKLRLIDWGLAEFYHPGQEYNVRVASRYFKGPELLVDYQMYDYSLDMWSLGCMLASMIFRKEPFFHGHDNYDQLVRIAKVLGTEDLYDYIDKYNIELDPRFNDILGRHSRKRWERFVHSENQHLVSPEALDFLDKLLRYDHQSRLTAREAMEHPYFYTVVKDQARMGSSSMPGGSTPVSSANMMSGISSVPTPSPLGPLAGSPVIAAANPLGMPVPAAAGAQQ

Structure (SMILES)	inhibition
Cc1ccc(-c2cc3c(NC(=O)C4CC4)ncnc3o2)cc1	10.8%
Nc1nccc(-c2c(-c3ccc(F)cc3)ncn2C2CCNCC2)n1	18% and 2.93%
CS(=O)(=O)Nc1ccc(-c2ccc3c(NC(=O)C4CC4)n[nH]c3c2)cc1	0.41%
Cn1c(-c2nonc2N)nc2cnccc21	-1.25%
Cc1cc(O)cc(C)c1/C=C/c1cncc(C(N)=O)c1	1.41%
CNC(=O)c1sc(-n2cnc3cc(OC)c(OC)cc32)cc1OCc1ccccc1C(F)(F)F	1.77%
COC(=O)Nc1nc2ccc(Oc3ccc(NC(=O)Nc4cc(C(F)(F)F)ccc4F)cc3)cc2s1	1.75%
COc1cc2c(cc1Nc1nc(Nc3cccc(F)c3C(N)=O)c3cc[nH]c3n1)N(C(=O)CN1CCN(C(C)C)CC1)CC2	10.1%
CS(=O)(=O)CCNCc1ccoc1-c1ccc2ncnc(Nc3ccc(OCc4ccccc4)cc3)c2c1	1.94%
O=C(O[C@H]1CN[C@H](C#Cc2cc3ncnc(Nc4ccc5c(cnn5Cc5ccccc5)c4)c3s2)C1)N1CCOCC1	1.05%
COc1c(C(N)=O)cc(-c2ccc(Cl)cc2)cc1-c1ccc(S(N)(=O)=O)cc1	3.63%
CCS(=O)(=O)c1ccc(OC)c(Nc2ncc(-c3cccc(C(C)=O)c3)o2)c1	21.6%
CNC(=O)c1ncccc1Nc1nc(Nc2cc3c(cc2OC)CCCN3C(=O)CN(C)C)nc2[nH]ccc12	22.8%
CC(C)c1ccc(-c2cc(-c3c[nH]nc3-c3ccccn3)ccn2)cc1	0.83%
Fc1cccc(COc2ccc(Nc3ncncc3C#Cc3ccccc3)cc2Cl)c1	11.3%
FC(F)(F)CNc1nccc(-c2cnn3ncccc23)n1	3.8%

Structure (SMILES)	inhibition
CN1CCC(C(=O)Nc2n[nH]c3nc(-c4ccc(O)cc4)c(Br)cc23)CC1	13.3% and 1.03%
CS(=O)(=O)CCNCc1ccc(-c2ccc3ncnc(Nc4ccc(OCc5ccccc5)cc4)c3c2)o1	3.86%
O=C1Nc2ccccc2/C1=C1\CCc2cc(O)ccc21	9.1%
CNC(=O)c1cncc(/C=C/c2ccccc2C)c1	7.63%
NC(=O)c1ccc2c(-c3ccnc(NCCCO)n3)c(-c3ccc(F)cc3)nn2c1	3.53%
N#Cc1cccc(Nc2ncc(-c3ccccc3)o2)c1	11.7%
CN1CCN(Cc2ccc(-c3cc4ncnc(Nc5ccc(OCc6cccc(F)c6)c(Cl)c5)c4s3)o2)CC1	3.7% and 10.5%
NS(=O)(=O)c1cccc(N/C=C2\C(=O)Nc3ccccc32)c1	3.93%
COc1ccc(Nc2ncc(-c3ccccc3)o2)cc1OC	6.83%
CCn1c(-c2nonc2N)nc2cncc(C(=O)NCCNC)c21	2.99%
NS(=O)(=O)c1ccc(N/N=C2\C(=O)Nc3cccc(CCc4ccncc4)c32)cc1	2.3%
c1ccc(-c2n[nH]cc2-c2ccnc(-c3ccc(OCCn4ccnc4)cc3)c2)nc1	2.53%
c1cnn2ncc(-c3ccnc(NCCCN4CCOCC4)n3)c2c1	4.66%
CCN1CCC(C(=O)Nc2n[nH]c3nnc(-c4cccc(F)c4F)cc23)CC1	-0.24%
O=C(Nc1n[nH]c2nnc(-c3cccnc3)cc12)C1CC1	5.42%
